Data reported in the supplement of paper PMC4466140.

Molecular target: ScBbc1
Assay: SPOT peptide array binding signal intensity (averaged, normalized) (arbitrary units (background-subtracted, floor 0; scale differs between SH3 domains)); higher = stronger binding of the SH3 domain to the peptide
Protocol: (§1)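 GST-tagged SH3 domains from S. cerevisiae (Sc), A. gossypii (Ag), C. albicans (Ca) and S. pombe (Sp) were incubated at 10 ug/ml overnight at 4 C on cellulose SPOT membranes carrying 292 synthetic 15-mer peptides mined from the S. cerevisiae proteome (cysteines replaced by serines). Binding was detected with anti-GST antibody, HRP secondary and chemiluminescence, quantified with Genespotter, and reported as normalized spot intensities averaged over biological replicates.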

Row | Binder | SPOT peptide array binding signal intensity
1 | KRKRFNLLLPKPYLT | 6

Molecular target: ScBem1-D1
Assay: as above
Protocol: as §1

Row | Binder | SPOT peptide array binding signal intensity
2 | KRKRFNLLLPKPYLT | 22

Molecular target: ScBzz1-D1
Assay: as above
Protocol: as §1

Row | Binder | SPOT peptide array binding signal intensity
3 | KRKRFNLLLPKPYLT | 3

Molecular target: ScBzz1-D2
Assay: as above
Protocol: as §1

Row | Binder | SPOT peptide array binding signal intensity
4 | KRKRFNLLLPKPYLT | 40

Molecular target: ScCyk3
Assay: as above
Protocol: as §1

Row | Binder | SPOT peptide array binding signal intensity
5 | KRKRFNLLLPKPYLT | 58

Molecular target: ScFus1
Assay: as above
Protocol: as §1

Row | Binder | SPOT peptide array binding signal intensity
6 | KRKRFNLLLPKPYLT | 570

Molecular target: ScHof1
Assay: as above
Protocol: as §1

Row | Binder | SPOT peptide array binding signal intensity
7 | KRKRFNLLLPKPYLT | ≤ 0

Molecular target: ScHse1
Assay: as above
Protocol: as §1

Row | Binder | SPOT peptide array binding signal intensity
8 | KRKRFNLLLPKPYLT | 1210

Molecular target: ScLsb1
Assay: as above
Protocol: as §1

Row | Binder | SPOT peptide array binding signal intensity
9 | KRKRFNLLLPKPYLT | 34.8

Molecular target: ScLsb2
Assay: as above
Protocol: as §1

Row | Binder | SPOT peptide array binding signal intensity
10 | KRKRFNLLLPKPYLT | 8.5

Molecular target: ScLsb3
Assay: as above
Protocol: as §1

Row | Binder | SPOT peptide array binding signal intensity
11 | KRKRFNLLLPKPYLT | 114

Molecular target: ScLsb4
Assay: as above
Protocol: as §1

Row | Binder | SPOT peptide array binding signal intensity
12 | KRKRFNLLLPKPYLT | 10

Molecular target: ScMyo3
Assay: as above
Protocol: as §1

Row | Binder | SPOT peptide array binding signal intensity
13 | KRKRFNLLLPKPYLT | 1.5

Molecular target: ScMyo5
Assay: as above
Protocol: as §1

Row | Binder | SPOT peptide array binding signal intensity
14 | KRKRFNLLLPKPYLT | 0.5

Molecular target: ScNbp2
Assay: as above
Protocol: as §1

Row | Binder | SPOT peptide array binding signal intensity
15 | KRKRFNLLLPKPYLT | 158

Molecular target: ScPex13
Assay: as above
Protocol: as §1

Row | Binder | SPOT peptide array binding signal intensity
16 | KRKRFNLLLPKPYLT | 0.75

Molecular target: ScRvs167
Assay: as above
Protocol: as §1

Row | Binder | SPOT peptide array binding signal intensity
17 | KRKRFNLLLPKPYLT | 5

Molecular target: ScSho1
Assay: as above
Protocol: as §1

Row | Binder | SPOT peptide array binding signal intensity
18 | KRKRFNLLLPKPYLT | 474

Molecular target: ScSla1-D1-D2
Assay: as above
Protocol: as §1

Row | Binder | SPOT peptide array binding signal intensity
19 | KRKRFNLLLPKPYLT | 96

Molecular target: ScSla1-D3
Assay: as above
Protocol: as §1

Row | Binder | SPOT peptide array binding signal intensity
20 | KRKRFNLLLPKPYLT | 2.75

Molecular target: SpAbp1-D1
Assay: as above
Protocol: as §1

Row | Binder | SPOT peptide array binding signal intensity
21 | KRKRFNLLLPKPYLT | 146

Molecular target: SpBbc1
Assay: as above
Protocol: as §1

Row | Binder | SPOT peptide array binding signal intensity
22 | KRKRFNLLLPKPYLT | 10.8

Molecular target: SpBzz1-D1
Assay: as above
Protocol: as §1

Row | Binder | SPOT peptide array binding signal intensity
23 | KRKRFNLLLPKPYLT | 94.5

Molecular target: SpBzz1-D2
Assay: as above
Protocol: as §1

Row | Binder | SPOT peptide array binding signal intensity
24 | KRKRFNLLLPKPYLT | ≤ 0

Molecular target: SpCyk3
Assay: as above
Protocol: as §1

Row | Binder | SPOT peptide array binding signal intensity
25 | KRKRFNLLLPKPYLT | 4

Molecular target: SpHof1
Assay: as above
Protocol: as §1

Row | Binder | SPOT peptide array binding signal intensity
26 | KRKRFNLLLPKPYLT | 136

Molecular target: SpHof1-2
Assay: as above
Protocol: as §1

Row | Binder | SPOT peptide array binding signal intensity
27 | KRKRFNLLLPKPYLT | 32.5

Molecular target: SpHof1-3
Assay: as above
Protocol: as §1

Row | Binder | SPOT peptide array binding signal intensity
28 | KRKRFNLLLPKPYLT | 403

Molecular target: SpHse1
Assay: as above
Protocol: as §1

Row | Binder | SPOT peptide array binding signal intensity
29 | KRKRFNLLLPKPYLT | 366

Molecular target: SpLsb1
Assay: as above
Protocol: as §1

Row | Binder | SPOT peptide array binding signal intensity
30 | KRKRFNLLLPKPYLT | 3.75

Molecular target: SpLsb4
Assay: as above
Protocol: as §1

Row | Binder | SPOT peptide array binding signal intensity
31 | KRKRFNLLLPKPYLT | 47

Molecular target: SpMyo1
Assay: as above
Protocol: as §1

Row | Binder | SPOT peptide array binding signal intensity
32 | KRKRFNLLLPKPYLT | 2.5

Molecular target: SpNbp2
Assay: as above
Protocol: as §1

Row | Binder | SPOT peptide array binding signal intensity
33 | KRKRFNLLLPKPYLT | 492

Molecular target: SpPex13
Assay: as above
Protocol: as §1

Row | Binder | SPOT peptide array binding signal intensity
34 | KRKRFNLLLPKPYLT | 8.5

Molecular target: SpRvs167
Assay: as above
Protocol: as §1

Row | Binder | SPOT peptide array binding signal intensity
35 | KRKRFNLLLPKPYLT | 12.7

Molecular target: SpSla1-D1-D2
Assay: as above
Protocol: as §1

Row | Binder | SPOT peptide array binding signal intensity
36 | KRKRFNLLLPKPYLT | 3

Molecular target: SpSla1-D3
Assay: as above
Protocol: as §1

Row | Binder | SPOT peptide array binding signal intensity
37 | KRKRFNLLLPKPYLT | 16.5
